Assay [1] concerns the target T1, Aspartate--tRNA(Asp/Asn) ligase (Mycobacterium tuberculosis (strain ATCC 25618 / H37Rv)) (UniProt P9WFW3). Note: in the data most compounds retested in dose-response had high values.
T1 sequence (whole entry): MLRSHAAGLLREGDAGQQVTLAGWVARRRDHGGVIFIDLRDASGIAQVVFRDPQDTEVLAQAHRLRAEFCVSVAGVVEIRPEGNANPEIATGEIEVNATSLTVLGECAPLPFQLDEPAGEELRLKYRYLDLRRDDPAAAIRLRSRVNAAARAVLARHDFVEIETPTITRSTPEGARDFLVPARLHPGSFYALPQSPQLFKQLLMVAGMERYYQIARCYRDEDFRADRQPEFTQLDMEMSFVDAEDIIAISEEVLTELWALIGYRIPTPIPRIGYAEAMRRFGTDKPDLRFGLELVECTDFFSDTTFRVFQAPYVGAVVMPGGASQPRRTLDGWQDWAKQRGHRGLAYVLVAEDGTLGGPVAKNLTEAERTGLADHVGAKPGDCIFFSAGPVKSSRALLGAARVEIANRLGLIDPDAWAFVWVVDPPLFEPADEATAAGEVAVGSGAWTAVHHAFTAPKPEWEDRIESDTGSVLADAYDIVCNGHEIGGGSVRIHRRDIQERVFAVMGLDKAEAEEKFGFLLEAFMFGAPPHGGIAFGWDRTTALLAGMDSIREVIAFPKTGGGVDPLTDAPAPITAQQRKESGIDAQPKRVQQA
The experiment in a line: Assay for Asp RNA synthetase-1 from Mycobacterium tuberculosis. It counts as functional. The conditions noted are these: 30 µM. Also on record: scale not given: direction of the effect not stated beside the values.

Assay [2] deals with Shiga toxin 2 (Escherichia coli O157:H7) (UniProt P09385+P09386). The experiment in a line: E. coli 0.157:H7 Shiga Toxin SOP - stx2 screening assay. To be noted: 30 µM. Also on record: scale not given: direction of the effect not stated beside the values. It counts as functional.

In ChEMBL document CHEMBL3988442, “University of Dundee, Small-Polar-MMV Screening Library” (2021) one finds Percent Effect data, which are given here for 37 molecules.

For the molecule `CN(C)C1CCN(C(=O)NCc2ccccc2Cn2cncn2)CC1`, the Percent Effect was -2.31% in assay [1] and 0.165% in assay [2].
The corresponding values for `CCCc1nnsc1C(=O)NCC1CCN(c2ccccn2)CC1` are -7.59% and -0.668%.
On to `CCc1n[nH]c(C2CN(C(=O)c3ncoc3C(C)C)CCO2)n1` (centres undefined), for which the Percent Effect in assay [1] was 2.8%; in assay [2], -12.1%.
The corresponding values for `NS(=O)(=O)CCNC(=O)c1ccc(-c2ccc(F)cc2)cc1F` are 16.3% and -53.6%.
As for `O=C(NCCN1CCCCC1)c1scnc1Cl`, the Percent Effect in assay [1] was -1.07%; in assay [2], 30.3%.
The corresponding values for `CC(C)(C)NC(=O)C1CSCN1S(=O)(=O)c1ccc(F)cc1` (centres undefined) are 5.02% and 1.58%.
The corresponding values for `CC(=O)N1CCCCC1c1cc(CO)[nH]n1` (centres undefined) are -3.86% and 7.89%.
Turning to `Cn1cc(CN2CCC(F)(F)C3(CCN(c4cnccn4)C3)C2)cn1` (centres undefined), the Percent Effect in assay [1] was -3.65%; in assay [2], -4.7%.
The matching figures for `Cc1cnn(CCNCC(O)COc2ccc(Cl)cc2)c1` (centres undefined): -2.57% and -37.4%.
The matching figures for `Cc1nc(C2CCCN2C(=O)c2cc3c(s2)CCCC3)no1` (centres undefined): -1.23% and 23.4%.
The corresponding values for `O=C(O)c1nnn(Cc2cccc(C(F)(F)F)c2)c1-c1cccnc1` are -1.36% and -46.6%.
On to `Cc1nc(N2CCCC2)nc2c1CCN(C(=O)C1CCCC1)CC2`, for which the figures for the Percent Effect in assay [1] and in assay [2] were 0.726% and -9.64%, respectively.
The matching figures for `O=C(CO)N1C[C@H]2CC[C@@H]1CN(C1Cc3ccccc3C1)C2`: 7.69% and 11.7%.
The corresponding values for `CN(C)c1ncc(-c2cc(C(=O)O)n(CC3CC3)c2)cn1` are 0.577% and 2.77%.
In the case of `Cc1cc(C(=O)NCc2ccc(N3CCCC(C(N)=O)C3)cc2)no1` (centres undefined), the Percent Effect in assay [1] was -6.8%; in assay [2], -3.03%.
The matching figures for `Cc1ncc(CNC(=O)CCOc2ccccc2)c(C2CCCN2C)n1` (centres undefined): 5.05% and -10.2%.
The matching figures for `COCCNC(=O)NCCc1ccn(-c2ccccc2)n1`: -4.41% and 3.32%.
The corresponding values for `Cc1ccc(F)cc1C(=O)N1C[C@@H](CN2CCOCC2)[C@@H](CO)C1` are -3.12% and 19.3%.
`Cc1nn(C)c2cnn(CC(=O)NCCc3ccccc3)c12`: the Percent Effect in assay [1] was -1.83%; in assay [2], -33.3%.
Take `Cc1ccc(CN2CCOC3(CCCN(C(=O)c4ccco4)C3)C2)s1` (centres undefined): the results for the Percent Effect in assay [1] and in assay [2] were 4.58% and -29.2%, respectively.
The corresponding values for `Cc1nc(CN2CCc3ncnc(C)c3CC2)cs1` are -3.93% and -9.46%.
Take `Cc1nn(C)c(C)c1C1CCCN1CCCc1nc2ccccc2o1` (centres undefined): the Percent Effect in assay [1] is 3.71%; in assay [2], 7.57%.
The corresponding values for `CNC(=O)c1cc2c(nc1NCC1CC1)CCN(S(=O)(=O)C1CC1)CC2` are 7.68% and -5.47%.
Consider `Cc1cc(CN2Cc3ccccc3CC2c2nnc(C)o2)on1` (centres undefined), for which the Percent Effect in assay [1] is -0.894%; in assay [2], 8.24%.
On to `Cc1cnn(C2CCCN(C(=O)CCCNc3ncccn3)C2)c1` (centres undefined), for which the Percent Effect in assay [1] stood at 1.18%; in assay [2], 20.6%.
The matching figures for `O=S1(=O)C[C@@H]2[C@H](C1)N(Cc1ncc[nH]1)CCN2CC1CC1`: 0.123% and 4.23%.
The matching figures for `COc1ncccc1C(=O)N1CC[C@H]2C[C@@H](C)O[C@@H]2C1`: -1.34% and -45%.
The matching figures for `CC(=O)N1CCCC1C(=O)NCCOc1cc(C)cc(C)c1` (centres undefined): -2.19% and 9.04%.
As to `CN1CCCN(C(=O)NCc2csc(Br)c2)CC1`, the Percent Effect in assay [1] was 0.175%; in assay [2] it was 14.5%.
The matching figures for `COc1ccc(NC(C)C(=O)N2CCN(Cc3ccccc3)CC2)cn1` (centres undefined): 3.97% and -11.8%.
The matching figures for `COc1ccc(C2CCCN2C(=O)NCCNc2ncccn2)cc1` (centres undefined): 10.2% and -17.2%.
For the molecule `COCc1noc(C2(c3ccc(OC)cc3)CCOCC2)n1`, the Percent Effect in assay [1] is -1.75%; in assay [2], 1.38%.
The corresponding values for `CCCn1nc2c(cc1=O)CN(Cc1cc(C)on1)CC2` are 10% and -9.16%.
The matching figures for `CCCn1ncc2c(C(=O)Nc3n[nH]c(SC)n3)cc(C3CC3)nc21`: -6.49% and -0.011%.
The matching figures for `Cc1cc(C)c(OCC(=O)NS(=O)(=O)c2c(C)noc2C)c(C)c1`: -3.08% and 21.6%.
As to `CC1CCN(C(=O)CN(Cc2ccco2)C2CC2)CC1`, the Percent Effect is 0.548% in assay [1] and -5.22% in assay [2].
The corresponding values for `N#Cc1ccccc1OCCN1CCn2c(nnc2C2CC2)C1` are -1.13% and -21.3%.
